An excerpt weighted towards active compounds, which were near 28% of everything screened.
CYP2C9 inh: blocks human cytochrome P450 2C9. P11712. CYP2C9 Supersomes, luciferin-H conversion, luminescence. inhibition, % at 5 µM. 20% of 96,000 active. AID 777;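 active = blocking of liver enzyme CYP2C9 beyond about 50% at 5 µM, limit read from the data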
CYP2C19 activ: increases human CYP2C19 enzyme activity; recombinant CYP2C19, luciferin-H EGE luminescence; stronger effect = higher value; 0 = fully inhibited enzyme, 1 = untreated enzyme; activation factor at 5 µM; 96,000 tested, under 10 active; AID 1025;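 active = activation factor of at least 2 at 5 µM in the primary screen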;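 note: 0 = wells with 2.5 mM tranylcypromine and 1 = vehicle-only wells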
Target sequence (P33261 whole entry, looked up): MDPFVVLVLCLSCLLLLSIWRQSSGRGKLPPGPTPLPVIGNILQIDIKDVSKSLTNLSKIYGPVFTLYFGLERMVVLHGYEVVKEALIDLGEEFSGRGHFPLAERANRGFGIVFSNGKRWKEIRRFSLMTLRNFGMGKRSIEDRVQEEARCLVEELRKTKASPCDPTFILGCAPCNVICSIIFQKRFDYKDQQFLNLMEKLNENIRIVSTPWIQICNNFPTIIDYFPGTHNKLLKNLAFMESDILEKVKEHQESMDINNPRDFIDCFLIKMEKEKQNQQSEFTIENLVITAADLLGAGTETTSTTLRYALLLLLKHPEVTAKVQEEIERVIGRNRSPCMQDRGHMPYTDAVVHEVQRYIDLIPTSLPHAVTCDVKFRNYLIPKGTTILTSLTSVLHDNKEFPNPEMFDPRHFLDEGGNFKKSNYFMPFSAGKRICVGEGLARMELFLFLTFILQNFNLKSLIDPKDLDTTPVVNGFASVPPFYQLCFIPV
DAT uptake mod: modulates human dopamine transporter uptake under cocaine; Q01959; LLC-PK1 hDAT cells, [14C]-dopamine uptake with cocaine IC80; actives deviate in either direction; B-score at 10 µM; 1.3% of 110,000 active; AID 449768;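 active = Z score or B-score, a plate-position-corrected score, falls beyond the plate's 99.7% confidence bounds, in either direction; inactive = both scores lie inside the 99.7% bounds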;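 note: scored against the spread of the other compound wells on the same plate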
D1 allo mod: D1 dopamine receptor (human) allosteric modulation; AID 641; 5.9% of 58,000 active; B-score at 10 µM; HEK293 D1, CRE-luciferase, dopamine EC30 potentiation; actives deviate in either direction;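 active = luminescence count or its row- and column-corrected plate score outside the 99.7% band of the plate's sample wells, on either side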
CYP2C19 inh: human CYP2C19 inhibition; P33261; CYP2C19 Supersomes, luciferin-H EGE luminescence, 30 min; inhibition, % at 5 µM; 21% of 96,000 active; AID 778;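 active = CYP2C19 inhibition above a set limit at 5 µM in the primary screen, cut at about 50% in these data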;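 note: plate controls were negative control wells for no effect and 2.5 mM tranylcypromine positive control for full effect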
CYP2C9 act: activators of human CYP2C9 | P11712 | recombinant CYP2C9, luciferin-H conversion, luminescence; stronger effect = higher value; factor 1 = untreated enzyme, 0 = blocked | activation factor at 5 µM | 1.4% of 96,000 active | AID 1024;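 active = activation factor of 2 or more for CYP2C9 at a 5 µM dose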;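 note: 0 = sulfaphenazole-blocked wells and 1 = vehicle-only wells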
The depositor's hits bear a star; · = not tested or not shown.

SMILES	CYP2C9 inh	CYP2C19 activ	DAT uptake mod	D1 allo mod	CYP2C19 inh	CYP2C9 act
CCC/C=C(\CCC)C(NS(=O)(=O)c1cccc2cccnc12)c1ccc(C(=O)OC)cc1 (stereo not drawn)	·	·	0.062	·	·	·
Cc1cc2c(c(=O)o1)C(Cc1ccccc1)C(C#N)=C(N)O2 (stereo not drawn)	63*	0.1	-0.93	0.12	86*	0.4
CS(=O)(=O)c1ccc(Cl)c(NC(=O)C2CC(=O)N(Cc3ccccc3)C2)c1 (stereo not drawn)	68*	0.7	0.12	-0.59	29	0.3
CCN(CC)c1ccc(/C=C(/C#N)c2nc3ccccc3[nH]2)c(OC(C)C)c1	74*	0.5	2	·	48	0.3
COc1ccc(C2=CC(c3ccc(Cl)cc3)n3cnnc3N2)cc1OC (stereo not drawn)	40	0.7	-0.12	1.6	25	0.6
COc1cc(OC)cc(-c2nc(N)n[nH]2)c1	13	0.5	-0.25	-0.12	52*	0.9
COc1ccc(C2=CC3=C(Br)C(=O)C(C)(OC(=O)c4cnc5ccccc5n4)C(=O)C3=CO2)cc1 (stereo not drawn)	·	·	-0.42	·	·	·
CCC(c1nnnn1Cc1ccc2c(c1)OCO2)N1CCN(c2ccc(OC)cc2)CC1 (stereo not drawn)	83*	0.3	-1.1	-1.4	73*	0.2
O=C1c2cc(S(=O)(=O)NCCCO)ccc2-c2ccc(S(=O)(=O)NCCCO)cc21	58*	1	-0.28	·	4	0.4
Cc1nn(-c2ccccc2)c2sc(C(=O)N3CCCCC3)cc12	18	0.8	0.069	1.9	22	0.8
COc1ccc(CCNC(=O)c2ccc(Cl)cc2)cc1	22	0.6	0.39	·	45	0.8
CCCn1nnnc1SCC(=O)c1ccc2c(c1)OCCO2	37	0.4	-0.22	-0.21	65*	0.6
O=C(CCc1nc2ccccc2[nH]1)Nc1ccc2c(c1)OCO2	37	0.7	-0.53	-0.072	34	0.6
Cc1cc(C(=O)N2CCN(c3ncccn3)CC2)sc1-c1ccccc1	·	·	0.69	0.34	·	·
COc1cccc(CN(Cc2cccnc2)S(=O)(=O)c2ccc(-n3cnnn3)c(C)c2)c1	17	0.4	0.77	-0.88	60*	0.8
Cn1c(SCC(=O)N2CCc3ccccc32)nc2cccnc21	37	0.2	1.8	-0.92	82*	0.6
CSC1=N/C(=C\c2ccccc2)C(=O)N1C	15	1	-0.72	·	2	0.9
CCCCCn1c(=O)[nH]c2cc(C(=O)NCCCN(CC)CC)ccc2c1=O	11	0.9	-3.7*	-0.11	5	0.9
O=C(NCc1cccnc1)c1cc(-c2ccco2)on1	34	0.9	0.28	0.52	9	0.7
CCOC(=O)c1[nH]c(C)c(C(=O)O)c1C	-17	1.1	-0.2	·	-10	1.2
C=C1CCN([C@@H](CC(C)C)C(=O)NCc2ccccc2)S(=O)(=O)c2ccccc21	·	·	0.74	·	·	·
COc1ccccc1S(=O)(=O)Cc1ccc(C(=O)NCc2cccnc2)o1	30	0.8	0.37	-0.0027	23	0.7
O=C(Oc1ccc(-c2nnco2)cc1)N(c1ccccc1)c1ccccc1	39	0.3	0.92	1.3	69*	0.6
O=C1CN(C(=O)CSc2nncn2-c2ccccc2)c2ccccc2N1	-5	1.1	0.042	0.052	-8	1.1
O=C1OC2CC3CC1CC(O)(C3)C2 (stereo not drawn)	-8	1.2	0.12	0.91	-16	1.1
SMILES	CYP2C9 inh	CYP2C19 activ	DAT uptake mod	D1 allo mod	CYP2C19 inh	CYP2C9 act
COCCNC(=O)c1onc(CSc2ccc(F)c(F)c2)c1C(=O)NCCOC	·	·	0.78	·	·	·
COc1ccccc1C(=O)NCCNC(=O)c1ccco1	·	·	-0.1	0.97	·	·
COc1ccc(C2CC(=O)N3CN(Cc4ccco4)CSC3=C2C#N)cc1 (stereo not drawn)	20	0.9	-0.2	0.015	9	0.8
O=C(CCCC(=O)N1CCCc2ccccc21)N1CCCc2ccccc21	37	0.1	2.7*	-0.27	95*	0.6
COc1ccc(CCNC(=O)COC(=O)c2ccc(Br)o2)cc1OC	80*	0.3	-1.6	·	71*	0.2
COc1cc(OC)cc(C(=O)N2CCN(c3ccccc3F)CC2)c1	28	0.5	0.012	-0.16	53*	0.7
Cc1ccccc1NC(=O)CSc1nc2c(c(-c3ccco3)c1C#N)CCCC2	27	0.6	-0.42	-0.41	43	0.7
CC(=O)Nc1ccc(NS(=O)(=O)c2cccc3ccccc23)cc1	29	0.1	0.38	·	89*	0.7
O=C(c1ccccc1S(=O)(=O)NCc1ccccc1)N1CCCC1	66*	0.1	0.69	·	90*	0.3
COC(=O)c1ccc(CN(C(C)=O)c2ccccc2)o1	2	0.3	0.25	·	69*	1
CC1CC(C)CN(CCC(=O)Nc2cccc(Cl)c2)C1 (stereo not drawn)	18	0.3	0.0026	-0.28	69*	0.8
C=CCn1c(SCC(=O)c2ccccc2)nnc1-c1cc2ccccc2o1	43	0.2	-0.32	0.2	78*	0.6
CC(C)CNC(=O)c1cc(-c2ccco2)on1	-36	0.9	0.14	-0.13	7	1.4
O=C(CN1CCCCC1)Nc1ccc(S(=O)(=O)NC2CCCCC2)cc1	72*	0.5	-0.058	1.1	47	0.3
O=C(CCCn1c(=O)[nH]c2ccsc2c1=O)N1CCN(Cc2ccc3c(c2)OCO3)CC1	·	·	2	-0.26	·	·
Cc1onc(-c2ccccc2)c1C(=O)N1CCN(S(=O)(=O)c2ccc3c(c2)OCCO3)CC1	41	0.3	-0.52	-0.63	74*	0.6
C=CCN=C(NC#N)SCc1ccccc1	12	0.6	0.62	·	44	0.9
CC(C)c1nc2ccccc2c2nnc(SCC(=O)NCc3ccco3)n12	76*	0	-0.15	1.4	98*	0.2
O=C1NC2(CCCc3ccccc32)C(=O)N1CCOc1ccc(Br)cc1 (stereo not drawn)	16	1	-2.2	·	5	0.8
CCOC(=O)N1CCN(C(=O)c2c(-c3ccccc3)noc2C)CC1	19	0.6	-0.72	-1.3	40	0.8
CCOCCNC(=O)c1ccc2c3c(cccc13)CC2	-243	0.6	-0.23	·	43	3.4*
COc1ccc(-c2nc(NC(=O)C3CCN(c4nc5ccccc5o4)CC3)sc2C)cc1	51*	0.7	0.9	-0.027	29	0.5
O=C(c1cc(-c2ccc3c(c2)OCO3)on1)N1CCOCC1	1	0.9	-0.77	-4.5*	13	1
CN(C)C(/C=C/Nc1ccc(F)cc1F)=C(C#N)C#N	24	0.5	-0.04	·	49	0.8
